PubChem BioAssay AID1159580 (chemical genetic matrix, 2015)
“And” between values parts separate entries of the source, which are not always exact repeats. Equal values may be shown once. About 2,000 (36%) of roughly 5,500 compounds were called active. Another 18% or so got no clear call; they are omitted. Cut-off read from the data, not from the text of the source: active = normalized growth mostly below about 0.91 (no sharp cut-off); inconclusive = no clear call, values can overlap the other calls; inactive = mostly above about 0.92. The list shows a part of the results.

Experiment: chemical genetic growth profiling, strain panel (AID 1159580);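 note: tested at 20 µM; growth read once vehicle control cultures reached saturation at 30 °C; 1 = growth at the plate median or of vehicle wells; lower values mean less growth of the strain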
Details: S. cerevisiae deletion strains, growth OD

Measured: normalized growth

Cn1c(=O)c2c(ncn2CCO)n(C)c1=O
inactive: locus YAL013W, strain DEP1, stronger effect = lower value 1 | locus YAL021C, strain ccr4, stronger effect = lower value 1.02 | locus YAL026C, strain drs2, stronger effect = lower value 1.02 | locus YAL030W, strain snc1, stronger effect = lower value 1.02 | locus YBL061C, strain skt5, stronger effect = lower value 1.03 | locus YBR009C, strain hhf1, stronger effect = lower value 1.02 | locus YBR021W, strain FUR4, stronger effect = lower value 1.04 | locus YBR023C, strain chs3, stronger effect = lower value 1.01 | locus YBR171W, strain sec66, stronger effect = lower value 1.03 | locus YBR229C, strain ROT2, stronger effect = lower value 1 | locus YBR231C, strain swc5, stronger effect = lower value 1.02 | locus YBR279W, strain paf1, stronger effect = lower value 1.02 | locus YCL011C, strain gbp2, stronger effect = lower value 1.02 | locus YCL016C, strain dcc1, stronger effect = lower value 1.01 | locus YCL029C, strain bik1, stronger effect = lower value 1.02 | locus YCL061C, strain MRC1, stronger effect = lower value 1.02 | locus YCL069W, strain vba3, stronger effect = lower value 1.02 | locus YCR088W, strain abp1, stronger effect = lower value 1.02 | locus YDL005C, strain med2, stronger effect = lower value 1.02 | locus YDL035C, strain GPR1, stronger effect = lower value 0.997 | locus YDL040C, strain nat1, stronger effect = lower value 1.01 | locus YDL074C, strain BRE1, stronger effect = lower value 1.04 | locus YDL101C, strain DUN1, stronger effect = lower value 1.02 | locus YDL134C, strain PPH21, stronger effect = lower value 1 | locus YDL185W, strain tfp1, stronger effect = lower value 1 | locus YDL192W, strain arf1, stronger effect = lower value 1.01 | locus YDR001C, strain nth1, stronger effect = lower value 1.02 | locus YDR069C, strain doa4, stronger effect = lower value 1.03 | locus YDR101C, strain arx1, stronger effect = lower value 1.01 | locus YDR137W, strain rgp1, stronger effect = lower value 1.04 | locus YDR150W, strain NUM1, stronger effect = lower value 1 | locus YDR159W, strain sac3, stronger effect = lower value 1.02 | locus YDR162C, strain NBP2, stronger effect = lower value 1.01 | locus YDR195W, strain ref2 0.995 | locus YDR297W, strain sur2, stronger effect = lower value 1 | locus YDR318W, strain mcm21, stronger effect = lower value 1 | locus YDR334W, strain swr1, stronger effect = lower value 1.02 | locus YDR335W, strain msn5, stronger effect = lower value 1.02 | locus YDR388W, stronger effect = lower value 0.998 | locus YDR392W, strain spt3, stronger effect = lower value 1.03 | locus YDR502C, strain sam2, stronger effect = lower value 0.978 | locus YEL003W, strain gim4, stronger effect = lower value 1.02 | locus YEL037C, strain rad23, stronger effect = lower value 1.05 | locus YEL061C, strain CIN8 (second series), stronger effect = lower value 1.02 | locus YEL061C, strain CIN8, stronger effect = lower value 1 | locus YER015W, strain faa2, stronger effect = lower value 1.02 | locus YER016W, strain bim1, stronger effect = lower value 1.01 | locus YER110C, stronger effect = lower value 1.01 | locus YER111C, strain swi4, stronger effect = lower value 1.03 | locus YER155C, strain BEM2 (second series), stronger effect = lower value 1.04 | locus YER155C, strain BEM2, stronger effect = lower value 1.01 | locus YER167W, strain BCK2, stronger effect = lower value 0.979 | locus YFR010W, strain ubp6, stronger effect = lower value 1.02 | locus YGL078C, strain dbp3, stronger effect = lower value 0.994 | locus YGL086W, strain mad1, stronger effect = lower value 0.986 | locus YGL167C, strain pmr1, stronger effect = lower value 1.02 | locus YGL173C, strain kem1, stronger effect = lower value 1.03 | locus YGL227W, strain vid30, stronger effect = lower value 1 | locus YGL240W, strain doc1, stronger effect = lower value 1.02 | locus YGL248W, strain PDE1, stronger effect = lower value 1.01 | locus YGL253W, strain hxk2, stronger effect = lower value 1.02 | locus YGR078C, strain PAC10, stronger effect = lower value 1.02 | locus YGR135W, strain pre9, stronger effect = lower value 0.971 | locus YGR229C, strain SMI1, stronger effect = lower value 0.99 | locus YGR252W, strain gcn5, stronger effect = lower value 0.912 | locus YHR013C, strain ard1, stronger effect = lower value 1.04 | locus YHR027C, strain rpn1, stronger effect = lower value 1 | locus YHR030C, strain SLT2, stronger effect = lower value 0.999 and 0.984 | locus YHR079C, strain IRE1 (second series), stronger effect = lower value 1.01 | locus YHR079C, strain IRE1, stronger effect = lower value 0.974 | locus YHR094C, strain hxt1, stronger effect = lower value 0.998 | locus YHR129C, strain ARP1, stronger effect = lower value 1.02 | locus YHR142W, strain chs7, stronger effect = lower value 1.02 | locus YHR200W, strain rpn10, stronger effect = lower value 0.994 | locus YIL066C, strain RNR3, stronger effect = lower value 1.01 | locus YIL073C, strain SPO22, stronger effect = lower value 0.927 | locus YIL125W, strain kgd1, stronger effect = lower value 0.988 | locus YIR030C, strain dcg1, stronger effect = lower value 1.01 | locus YJL092W, strain hpr5, stronger effect = lower value 1.02 | locus YJL095W, strain BCK1 (second series), stronger effect = lower value 1 | locus YJL095W, strain BCK1, stronger effect = lower value 1.04 and 0.969 | locus YJL115W, strain asf1, stronger effect = lower value 1.02 | locus YJL129C, strain trk1, stronger effect = lower value 1.04 | locus YJL134W, strain LCB3, stronger effect = lower value 1.01 | locus YJL154C, strain vps35, stronger effect = lower value 1.02 | locus YJL164C, strain tpk1, stronger effect = lower value 1.02 | locus YJL166W, strain qcr8, stronger effect = lower value 1.02 | locus YJL168C, strain set2, stronger effect = lower value 1.01 | locus YJL187C, strain SWE1 (second series), stronger effect = lower value 1.03 | locus YJL187C, strain SWE1, stronger effect = lower value 1.01 | locus YJR043C, strain POL32, stronger effect = lower value 1.03 | locus YJR066W, strain TOR1, stronger effect = lower value 0.909
